Results published in PubChem BioAssay (EPA / NIEHS).
Values joined by “and” are separate entries in the source; they are usually repeats but may differ in a detail not shown here. Equal entries are not always repeated. Results filed as inconclusive are left out. Where a structure was tested more than once in an assay, its records may differ in their call. Active and inactive are the calls of the source. Rule for the calls, unless noted: active = hit-call score of the fitted dose curve at least 0.9, where 1 is the maximum; inactive = score below 0.9.

Legend:
[1] = molecular target: Estrogen-related receptor gamma (Homo sapiens) (UniProt P62508); test: ATG_ERRg_TRANS: Attagene TRANS-FACTORIAL HepG2 Assay for human Estrogen-Related Receptor gamma (ERRg) (AID 2282977; active = hit-call score of the fitted dose curve at least 0.9, where 1 is the maximum;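 note: hits increase reporter signal over DMSO so potencies reflect activators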); conditions: HepG2 Attagene TRANS reporter, ERRg transactivation
Chain of Estrogen-related receptor gamma (Homo sapiens) (P62508 whole entry, looked up, the tested form may be a part): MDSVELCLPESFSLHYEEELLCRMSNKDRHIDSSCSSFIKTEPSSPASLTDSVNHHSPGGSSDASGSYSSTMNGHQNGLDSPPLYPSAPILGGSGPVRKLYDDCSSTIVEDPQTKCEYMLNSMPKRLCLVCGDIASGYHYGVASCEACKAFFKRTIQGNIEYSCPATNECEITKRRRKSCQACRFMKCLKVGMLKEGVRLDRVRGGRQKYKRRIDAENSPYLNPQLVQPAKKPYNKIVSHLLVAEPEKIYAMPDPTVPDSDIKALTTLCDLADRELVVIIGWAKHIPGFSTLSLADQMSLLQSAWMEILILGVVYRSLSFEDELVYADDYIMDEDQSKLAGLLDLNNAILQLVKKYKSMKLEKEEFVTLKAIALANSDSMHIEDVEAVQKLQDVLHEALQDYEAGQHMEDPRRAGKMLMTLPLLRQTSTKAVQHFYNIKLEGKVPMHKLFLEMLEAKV
Method in brief: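 Exogenous NR-Gal4 chimera activity was assessed in HepG2 cells bearing transfected GAL4-UAS reporters. After 24 h dosing, total RNA underwent RT-PCR, fluorescent primer extension and HpaI digestion before capillary electrophoresis, with gain of signal scored against DMSO.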

[2] = molecular target: Bile acid receptor (Homo sapiens) (UniProt Q96RI1); test: ATG_FXR_TRANS: Attagene TRANS-FACTORIAL HepG2 Assay for Farnesoid X Receptor (FXR) (AID 2282979; active = hit-call score of the fitted dose curve at least 0.9, where 1 is the maximum;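 note: hits raise reporter mRNA above DMSO so AC50 marks FXR activation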); conditions: HepG2 Attagene TRANS FXR-GAL4 reporter transcription
Chain of Bile acid receptor (Homo sapiens) (Q96RI1 whole entry, looked up, the tested form may be a part): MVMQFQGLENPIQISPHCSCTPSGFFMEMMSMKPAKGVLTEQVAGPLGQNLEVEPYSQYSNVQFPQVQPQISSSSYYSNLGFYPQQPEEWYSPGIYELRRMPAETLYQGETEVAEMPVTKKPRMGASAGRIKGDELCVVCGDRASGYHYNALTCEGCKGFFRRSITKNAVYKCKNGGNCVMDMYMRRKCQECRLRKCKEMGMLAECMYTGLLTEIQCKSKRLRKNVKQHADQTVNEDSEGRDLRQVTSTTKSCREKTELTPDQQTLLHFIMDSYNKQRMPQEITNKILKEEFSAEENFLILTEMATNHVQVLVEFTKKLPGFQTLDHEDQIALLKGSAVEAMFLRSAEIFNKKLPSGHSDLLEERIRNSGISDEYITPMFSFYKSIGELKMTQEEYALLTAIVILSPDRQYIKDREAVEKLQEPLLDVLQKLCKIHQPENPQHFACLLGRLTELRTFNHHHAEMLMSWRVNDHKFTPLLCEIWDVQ
Method in brief: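 HepG2 cells were transiently transfected with GAL4-UAS reporters driven by chimeric NR-Gal4 proteins and dosed for 24 h. Reporter mRNA was quantified by RT-PCR, fluorescent labelling, HpaI digestion and capillary electrophoresis, with gain of signal scored versus DMSO.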

[3] = molecular target: Transcriptional activator Myb (Homo sapiens) (UniProt P10242); test: ATG_Myb_CIS: Attagene CIS-FACTORIAL HepG2 Assay for human Myeloblastosis (Myb) Proto-Oncogene Transcription Factor (AID 2282986); conditions: HepG2 Attagene CIS-FACTORIAL Myb reporter transcription; actives raise or lower the signal
Chain of Transcriptional activator Myb (Homo sapiens) (P10242 whole entry, looked up): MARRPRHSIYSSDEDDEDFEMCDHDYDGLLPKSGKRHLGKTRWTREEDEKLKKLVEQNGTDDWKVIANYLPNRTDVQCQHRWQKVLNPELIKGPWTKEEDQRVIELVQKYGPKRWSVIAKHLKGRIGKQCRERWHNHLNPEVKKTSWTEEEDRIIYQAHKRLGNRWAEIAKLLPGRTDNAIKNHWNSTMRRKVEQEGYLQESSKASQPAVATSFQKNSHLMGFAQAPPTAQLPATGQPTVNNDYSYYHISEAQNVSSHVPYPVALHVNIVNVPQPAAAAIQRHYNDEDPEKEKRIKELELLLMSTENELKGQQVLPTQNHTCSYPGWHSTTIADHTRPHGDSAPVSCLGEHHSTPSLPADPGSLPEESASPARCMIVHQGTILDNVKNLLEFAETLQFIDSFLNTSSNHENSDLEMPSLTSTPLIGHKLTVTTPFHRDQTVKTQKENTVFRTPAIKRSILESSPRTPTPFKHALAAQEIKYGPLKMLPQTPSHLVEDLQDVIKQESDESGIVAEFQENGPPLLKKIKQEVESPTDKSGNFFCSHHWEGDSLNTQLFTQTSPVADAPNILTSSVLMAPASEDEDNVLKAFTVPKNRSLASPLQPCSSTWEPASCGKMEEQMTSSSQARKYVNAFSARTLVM
Method in brief: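 HepG2 cells were transiently transfected with cis-regulated multiple reporter transcription units reflecting endogenous Myb activity, then exposed to compound for 24 hours. Reporter mRNA was measured by RT-PCR with capillary electrophoresis; bidirectional fitting versus DMSO baseline.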

[4] = molecular target: Nuclear respiratory factor 1 (Homo sapiens) (UniProt Q16656); test: ATG_NRF1_CIS: Attagene CIS-FACTORIAL HepG2 Assay for human Nuclear Respiratory Factor 1 (NRF1) Orphan Gene (AID 2282987); conditions: HepG2 NRF1 cis-element reporter, Attagene multiplex; actives raise or lower the signal
Chain of Nuclear respiratory factor 1 (Homo sapiens) (Q16656 whole entry, looked up): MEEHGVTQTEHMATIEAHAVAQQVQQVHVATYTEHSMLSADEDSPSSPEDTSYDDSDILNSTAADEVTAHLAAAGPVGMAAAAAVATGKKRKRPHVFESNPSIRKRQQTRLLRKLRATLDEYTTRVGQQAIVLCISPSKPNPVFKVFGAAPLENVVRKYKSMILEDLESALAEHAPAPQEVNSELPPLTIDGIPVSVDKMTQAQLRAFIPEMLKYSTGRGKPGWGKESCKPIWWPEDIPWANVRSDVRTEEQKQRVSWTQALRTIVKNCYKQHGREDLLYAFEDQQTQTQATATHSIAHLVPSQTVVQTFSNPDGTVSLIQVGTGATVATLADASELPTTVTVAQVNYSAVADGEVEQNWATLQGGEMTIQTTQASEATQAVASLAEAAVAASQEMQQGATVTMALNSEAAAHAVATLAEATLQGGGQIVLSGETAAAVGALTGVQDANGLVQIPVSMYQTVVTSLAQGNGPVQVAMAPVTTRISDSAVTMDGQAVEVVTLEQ
Method in brief: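 HepG2 cells transiently transfected with multiple reporter transcription units under cis-regulatory promoter control, so endogenous transcription-factor activity is read. After 24 h compound exposure, reporter mRNA quantified by RT-PCR, fluorescent labelling, HpaI digestion and capillary electrophoresis; bidirectional fitting versus DMSO.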

[5] = molecular target: Myc proto-oncogene protein (Homo sapiens) (UniProt P01106); test: ATG_Myc_CIS: Attagene CIS-FACTORIAL HepG2 Assay for human Myelocytomatosis (Myc) Proto-Oncogene Transcription Factor (AID 2282990); conditions: HepG2, Attagene cis-reporter transcription factor activity; actives raise or lower the signal
Chain of Myc proto-oncogene protein (Homo sapiens) (P01106 whole entry, looked up, the tested form may be a part): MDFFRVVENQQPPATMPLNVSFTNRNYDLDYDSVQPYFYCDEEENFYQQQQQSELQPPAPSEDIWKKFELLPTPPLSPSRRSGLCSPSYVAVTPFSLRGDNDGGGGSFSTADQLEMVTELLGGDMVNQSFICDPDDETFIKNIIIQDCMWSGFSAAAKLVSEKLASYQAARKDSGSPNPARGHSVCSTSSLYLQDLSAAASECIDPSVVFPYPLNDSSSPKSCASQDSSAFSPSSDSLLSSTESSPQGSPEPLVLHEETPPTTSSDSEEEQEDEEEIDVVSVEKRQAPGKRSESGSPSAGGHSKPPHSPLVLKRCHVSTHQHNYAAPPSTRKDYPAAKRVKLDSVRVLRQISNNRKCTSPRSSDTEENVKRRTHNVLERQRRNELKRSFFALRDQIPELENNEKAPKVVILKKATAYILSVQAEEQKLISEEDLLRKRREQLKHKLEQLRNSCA
Method in brief: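 After 24 h chemical treatment of HepG2 cells carrying multiplexed cis-regulated reporter constructs, reporter transcripts quantified by RT-PCR and capillary electrophoresis of fluorescent fragments. Gain or loss fitted against DMSO baseline.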

[6] = ATG_NF_kB_CIS: Attagene CIS-FACTORIAL HepG2 Assay for human Nuclear Factor Kappa B (NF-kB) (AID 2282991); conditions: HepG2 Attagene cis-factorial NF-kB reporter mRNA; actives raise or lower the signal
Method in brief: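 HepG2 cells transiently transfected with multiplexed cis-element reporter units measuring endogenous transcription factor activity; reporter mRNA read 24 h after dosing by RT-PCR, fluorescent labelling, HpaI digestion and capillary electrophoresis. Bidirectional fit against DMSO baseline.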

[7] = ATG_NRF2_ARE_CIS: Attagene CIS-FACTORIAL HepG2 Assay for human Nuclear Factor Erythroid 2 Related Factor 2 (NFR2) response to Antioxidant Response Elements (ARE) (AID 2282992); conditions: HepG2 Attagene ARE/NRF2 reporter, transcription factor activity; actives raise or lower the signal
Method in brief: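 Endogenous transcription factor activity read out as reporter transcript levels (RT-PCR plus capillary electrophoresis, fluorescence) in transiently transfected HepG2 cells. Measured at 24 h after dosing; gain or loss of signal fitted versus DMSO.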

[8] = ATG_Oct_MLP_CIS: Attagene CIS-FACTORIAL HepG2 Assay for human Octamer-Binding Transcription Factor (Oct) (AID 2282993); conditions: HepG2 Attagene cis-factorial Oct reporter, mRNA; actives raise or lower the signal
Method in brief: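 Cells of the HepG2 line express promoter-controlled reporter sequences whose mRNA levels, after 24 h treatment, are measured by RT-PCR and capillary electrophoresis. Increases and decreases are scored relative to DMSO.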

[9] = molecular target: Cellular tumor antigen p53 (Homo sapiens) (UniProt P04637); test: ATG_p53_CIS: Attagene CIS-FACTORIAL HepG2 Assay for human p53 Transcription Factor (AID 2282994); conditions: HepG2 p53 cis-element reporter, Attagene mRNA; actives raise or lower the signal
Chain of Cellular tumor antigen p53 (Homo sapiens) (P04637 whole entry, looked up): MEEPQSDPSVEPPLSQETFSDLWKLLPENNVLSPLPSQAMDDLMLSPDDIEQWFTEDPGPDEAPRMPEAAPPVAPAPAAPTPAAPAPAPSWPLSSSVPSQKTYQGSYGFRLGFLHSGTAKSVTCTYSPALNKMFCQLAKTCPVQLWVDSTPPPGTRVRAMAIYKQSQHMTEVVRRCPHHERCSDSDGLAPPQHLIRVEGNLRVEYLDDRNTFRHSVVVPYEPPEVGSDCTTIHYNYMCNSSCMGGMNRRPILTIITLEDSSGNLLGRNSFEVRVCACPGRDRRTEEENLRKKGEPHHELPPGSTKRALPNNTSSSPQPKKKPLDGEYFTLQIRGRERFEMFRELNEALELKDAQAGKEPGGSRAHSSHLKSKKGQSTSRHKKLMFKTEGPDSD
Method in brief: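 Endogenous p53 activity read in transiently transfected HepG2 from a cis-element-driven reporter transcript after 24 h exposure. RNA reverse-transcribed, PCR-amplified, fluorescently labelled and sized by capillary electrophoresis; gain or loss fitted against DMSO baseline.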

[10] = BSK_3C_TissueFactor: BioMAP Diversity Plus: 3C Assay for Tissue Factor Biomarker Activity (AID 2282997); conditions: BioMAP 3C HUVEC, tissue factor biomarker readout; actives raise or lower the signal
Method in brief: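 Tissue Factor measured by ELISA, 24 h after treatment of primary HUVEC in the BioMAP 3C setting.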

[11] = BSK_3C_uPAR: BioMAP Diversity Plus: 3C Assay for Urokinase-type plasminogen activator receptor (uPAR) Biomarker Activity (AID 2282998); conditions: BioMAP 3C HUVEC, uPAR biomarker ELISA; actives raise or lower the signal
Method in brief: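 Endothelial primary cells of human umbilical vein origin received test chemical; 24 h later uPAR was assayed by ELISA. Fitting was bidirectional, DMSO as negative control.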

[12] = BSK_3C_VCAM1: BioMAP Diversity Plus: 3C Assay for Vascular cell adhesion molecule 1 (VCAM1) Biomarker Activity (AID 2282999); conditions: BioMAP 3C HUVEC, VCAM1 ELISA, cytokine-stimulated; actives raise or lower the signal
Method in brief: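 Activity fitted in both directions relative to DMSO, with ELISA measurement of the surface marker on primary HUVEC (3C) at 24 h post-treatment; parallel SRB staining (0.1% SRB, TCA-fixed, 560 nm) flagged overt cytotoxicity.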

[13] = BSK_4H_Eotaxin3: BioMAP Diversity Plus: 4H Assay for Eotaxin 3 Biomarker Activity (AID 2283000); conditions: primary human endothelial cells (HUVEC); actives raise or lower the signal
Method in brief: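 Eotaxin-3 (CCL26) levels were measured by ELISA in HUVEC primary cultures 24 h post-dosing. Gain or loss of signal was fitted in both directions, with DMSO serving as baseline and negative control.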

[14] = molecular target: Hepatocyte nuclear factor 4-alpha (Homo sapiens) (UniProt P41235); test: ATG_HNF4a_TRANS: Attagene TRANS-FACTORIAL HepG2 Assay for human Hepatocyte Nuclear Factor 4 alpha (HNF4a) (AID 2282982; active = hit-call score of the fitted dose curve at least 0.9, where 1 is the maximum); conditions: HepG2 HNF4a transactivation reporter, mRNA readout
Chain of Hepatocyte nuclear factor 4-alpha (Homo sapiens) (P41235 whole entry, looked up): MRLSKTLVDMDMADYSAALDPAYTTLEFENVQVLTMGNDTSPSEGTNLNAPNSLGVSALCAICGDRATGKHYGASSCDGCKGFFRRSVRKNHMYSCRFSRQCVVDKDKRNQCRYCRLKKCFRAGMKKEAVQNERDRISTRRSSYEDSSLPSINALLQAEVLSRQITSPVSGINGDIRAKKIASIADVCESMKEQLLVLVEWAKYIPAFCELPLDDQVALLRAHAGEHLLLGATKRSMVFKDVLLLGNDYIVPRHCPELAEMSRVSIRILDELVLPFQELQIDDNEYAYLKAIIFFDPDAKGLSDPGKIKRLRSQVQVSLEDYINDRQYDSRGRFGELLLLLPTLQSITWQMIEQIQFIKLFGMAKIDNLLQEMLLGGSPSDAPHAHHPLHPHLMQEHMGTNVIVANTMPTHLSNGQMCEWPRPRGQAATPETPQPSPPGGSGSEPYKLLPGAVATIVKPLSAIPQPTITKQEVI
Method in brief: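 Multiplexed reporter assay: transfected HepG2, 24 h exposure, total RNA → oligo(dT) RT → PCR → 6-FAM extension → HpaI digest → CE fluorescence. DMSO = negative control.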

[15] = ATG_M_06_TRANS: Attagene TRANS-FACTORIAL HepG2 Assay for M06 Transcription Factor (Internal Marker) (AID 2282983; active = hit-call score of the fitted dose curve at least 0.9, where 1 is the maximum;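 for AC50: potency for rise in reporter mRNA above DMSO baseline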); conditions: HepG2 Attagene TRANS M06 internal marker reporter
Method in brief: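 mRNA levels of a reporter transcript, quantified as FAM fluorescence on capillary electrophoresis, served as readout. HepG2 cells expressing exogenous GAL4-chimera reporter constructs were exposed for 24 h. Gain of signal over DMSO was evaluated.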

[16] = ATG_M_32_TRANS: Attagene TRANS-FACTORIAL HepG2 Assay for M32 Transcription Factor (Internal Marker) (AID 2282984; active = hit-call score of the fitted dose curve at least 0.9, where 1 is the maximum;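 note: transcript level of a background control reporter unit measured by RT-PCR and capillary electrophoresis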); conditions: HepG2 Attagene TRANS M32 internal marker reporter
Method in brief: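 Cell-based TRANS-format assay in HepG2: exogenous chimeric GAL4 reporter units transiently expressed, compounds applied 24 h. Reporter mRNA detected by RT-PCR plus capillary electrophoresis; this readout is an internal background marker.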

[17] = ATG_NFI_CIS: Attagene CIS-FACTORIAL HepG2 Assay for human Nuclear Factor I (NFI) (AID 2282989); conditions: HepG2 cis-regulatory reporter, NFI response element transcription; actives raise or lower the signal
Method in brief: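 After transient transfection of HepG2 with cis-promoter reporter constructs and 24 h dosing, RNA is reverse-transcribed, amplified, 6-FAM end-labelled and HpaI-digested before capillary analysis. Bidirectional curve fitting against DMSO.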

[18] = molecular target: Glucocorticoid receptor (Homo sapiens) (UniProt P04150); test: ATG_GR_TRANS: Attagene TRANS-FACTORIAL HepG2 Assay for human Glucocorticoid Receptor (GR) (AID 2282978; active = hit-call score of the fitted dose curve at least 0.9, where 1 is the maximum;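 note: activators score as hits since higher reporter transcript over DMSO is fitted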); conditions: HepG2 Attagene TRANS GR reporter, mRNA transcription
Chain of Glucocorticoid receptor (Homo sapiens) (P04150 whole entry, looked up, the tested form may be a part): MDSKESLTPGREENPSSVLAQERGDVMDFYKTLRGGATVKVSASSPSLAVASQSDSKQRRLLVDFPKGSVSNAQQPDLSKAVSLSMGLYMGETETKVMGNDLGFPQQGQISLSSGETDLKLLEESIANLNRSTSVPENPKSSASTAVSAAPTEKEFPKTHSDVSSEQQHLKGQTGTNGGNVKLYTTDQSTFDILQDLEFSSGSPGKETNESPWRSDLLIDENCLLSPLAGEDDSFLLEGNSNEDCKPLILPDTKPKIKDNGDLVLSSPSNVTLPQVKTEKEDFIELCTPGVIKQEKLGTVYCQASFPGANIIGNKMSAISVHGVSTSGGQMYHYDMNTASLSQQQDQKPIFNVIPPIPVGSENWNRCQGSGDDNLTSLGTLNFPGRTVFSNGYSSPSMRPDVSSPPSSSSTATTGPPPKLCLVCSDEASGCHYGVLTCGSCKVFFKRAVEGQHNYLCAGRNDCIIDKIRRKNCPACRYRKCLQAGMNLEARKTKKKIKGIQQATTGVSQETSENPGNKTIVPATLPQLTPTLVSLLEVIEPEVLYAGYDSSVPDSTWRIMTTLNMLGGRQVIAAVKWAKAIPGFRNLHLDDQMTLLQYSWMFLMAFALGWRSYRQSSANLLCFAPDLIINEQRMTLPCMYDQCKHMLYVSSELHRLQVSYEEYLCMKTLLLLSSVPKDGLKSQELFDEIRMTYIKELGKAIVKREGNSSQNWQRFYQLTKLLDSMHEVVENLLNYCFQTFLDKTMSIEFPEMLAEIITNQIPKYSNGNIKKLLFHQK
Method in brief: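 HepG2 cells transiently transfected with multiplexed reporter units in which chimeric NR-GAL4 proteins drive GAL4-UAS reporters; 24 h compound exposure. Reporter mRNA measured by RT-PCR, 6-FAM labelling, HpaI digestion and capillary electrophoresis; gain-of-signal fitted versus DMSO.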

[19] = molecular target: Nuclear receptor subfamily 4 group A member 2 (Homo sapiens) (UniProt P43354); test: ATG_NURR1_TRANS: Attagene TRANS-FACTORIAL HepG2 Assay for human Nuclear Receptor Related Protein 1 (NURR1) (AID 2282985; active = hit-call score of the fitted dose curve at least 0.9, where 1 is the maximum); conditions: HepG2 Attagene TRANS reporter, mRNA readout
Chain of Nuclear receptor subfamily 4 group A member 2 (Homo sapiens) (P43354 whole entry, looked up, the tested form may be a part): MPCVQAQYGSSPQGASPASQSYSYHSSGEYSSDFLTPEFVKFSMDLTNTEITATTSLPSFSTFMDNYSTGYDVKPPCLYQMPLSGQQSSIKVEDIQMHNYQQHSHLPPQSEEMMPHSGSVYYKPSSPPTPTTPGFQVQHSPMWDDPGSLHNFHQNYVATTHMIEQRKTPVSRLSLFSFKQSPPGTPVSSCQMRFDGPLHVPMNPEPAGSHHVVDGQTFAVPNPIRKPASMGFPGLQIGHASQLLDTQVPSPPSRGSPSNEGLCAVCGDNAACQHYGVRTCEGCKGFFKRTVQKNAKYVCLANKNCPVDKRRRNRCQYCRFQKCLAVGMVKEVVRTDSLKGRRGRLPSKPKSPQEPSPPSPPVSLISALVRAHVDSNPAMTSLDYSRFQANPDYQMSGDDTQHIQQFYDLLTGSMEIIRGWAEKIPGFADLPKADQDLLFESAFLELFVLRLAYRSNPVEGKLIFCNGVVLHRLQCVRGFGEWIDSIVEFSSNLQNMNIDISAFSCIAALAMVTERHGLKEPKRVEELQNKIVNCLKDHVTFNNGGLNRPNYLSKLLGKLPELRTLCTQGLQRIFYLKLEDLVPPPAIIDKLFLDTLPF
Method in brief: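 Measures transcriptional activation by an exogenous NR-Gal4 chimera in transfected HepG2 liver cells. After 24 h, reporter RNA is reverse-transcribed, amplified and resolved by capillary electrophoresis; DMSO defines baseline.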

[20] = molecular target: Oxysterols receptor LXR-beta (Homo sapiens) (UniProt P55055); test: ATG_LXRb_TRANS: Attagene TRANS-FACTORIAL HepG2 Assay for human Liver X Receptor beta (LXRb) (AID 2282981; active = hit-call score of the fitted dose curve at least 0.9, where 1 is the maximum); conditions: HepG2 Attagene TRANS GAL4-LXRb reporter, mRNA
Method in brief: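 After 24 h of chemical treatment, transfected HepG2 cells yield total RNA; reporter cDNA is PCR-amplified, FAM-labelled, HpaI-cut and run on capillary electrophoresis. Signal reflects chimeric LXRb-Gal4 activity on GAL4-UAS reporters.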

Measured: AC50

CCCCCCCCOC(=O)CCCCCCCCC(=O)OCCCCCCCC
not listed: [14] | [15] | [16] | [17] | [18] | [19] | [20]
inactive: all other assays above

NC(=O)N1C(=O)C(C(=O)c2cc(Cl)cs2)c2cc(F)c(Cl)cc21 (configuration not stated)
active: [7] 6.05 µM | [8] 11 µM | [10] 5.53 µM | [11] 14.7 µM | [13] 14.9 µM
not listed: [6] | [18] | [19] | [20]
inactive: all other assays above

CC(O)CO (configuration not stated)
not listed: [14] | [16] | [19] | [20]
inactive: all other assays above

CC(=O)NC1(c2cccc(F)c2)CCN(CC[C@@]2(c3ccc(Cl)c(Cl)c3)CN(c3ccccc3)C(=O)CO2)CC1
active: [18] 62 µM | [15] 52 µM | [4] 57.5 µM | [5] 61.5 µM | [6] 55 µM | [7] 9.13 µM | [8] 37.3 µM | [9] 18.4 µM | [11] 20.4 µM | [12] 24.2 µM | [13] 27.1 µM
inactive: [2] | [14] | [3] | [10]

CCc1nn(C2CCCCC2)c2cc(C3(C#N)CCC(C(=O)O)CC3)ccc12 (configuration not stated)
active: [4] 100 µM | [6] 24.9 µM | [11] 7.5 µM | [12] 4 µM | [13] 16.5 µM
not listed: [14] | [17] | [20]
inactive: all other assays above

CC(=O)CC(C)(C)O
not listed: [2] | [14] | [17]
inactive: all other assays above

CCCCCCCCCCCCCC[N+](C)(C)C
active: [14] 43.7 µM and 40.9 µM | [7] 5 µM and 6.55 µM | [8] 11.1 µM | [10] 5.43 µM | [11] 1.25 µM | [12] 4.71 µM | [13] 2.93 µM
inactive: [1] | [2] | [15] | [16] | [3] | [4] | [17] | [5] | [6] | [8] | [9]
